Assay outcomes: PubChem, National Center for Advancing Translational Sciences (NCATS)
The list is not random: actives were taken first. Their share in the collection is about 18%.
CtBP-E1A blk – blocks the CtBP interaction with E1A. AID 651724. 340,000 tested, 0.49% active. AlphaScreen GST-E1A/His-CtBP binding, 1536-well; hits give low values. activity change, % (concentration not given with the values); in the data active = activity change below about -65%; inconclusive = mostly about -30% to -63%
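Homogeneous bead-based format: GST-tagged E1A captured on glutathione donor beads, His-tagged CtBP on nickel acceptor beads; compounds precede bead addition by 2 h at 37 °C.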
Six1-Eya2 blk – inhibitors of human Six1/Eya2 interaction | Q15475+O00167 | AlphaScreen GST-Six1/His-Eya2 binding, biochemical; hits give low values | activity change, % (no concentration beside the values) | 360,000 tested, 0.56% active; in the data active = activity change below about -65%; inconclusive = mostly about -30% to -63%
Target sequence (O00167 whole entry, looked up): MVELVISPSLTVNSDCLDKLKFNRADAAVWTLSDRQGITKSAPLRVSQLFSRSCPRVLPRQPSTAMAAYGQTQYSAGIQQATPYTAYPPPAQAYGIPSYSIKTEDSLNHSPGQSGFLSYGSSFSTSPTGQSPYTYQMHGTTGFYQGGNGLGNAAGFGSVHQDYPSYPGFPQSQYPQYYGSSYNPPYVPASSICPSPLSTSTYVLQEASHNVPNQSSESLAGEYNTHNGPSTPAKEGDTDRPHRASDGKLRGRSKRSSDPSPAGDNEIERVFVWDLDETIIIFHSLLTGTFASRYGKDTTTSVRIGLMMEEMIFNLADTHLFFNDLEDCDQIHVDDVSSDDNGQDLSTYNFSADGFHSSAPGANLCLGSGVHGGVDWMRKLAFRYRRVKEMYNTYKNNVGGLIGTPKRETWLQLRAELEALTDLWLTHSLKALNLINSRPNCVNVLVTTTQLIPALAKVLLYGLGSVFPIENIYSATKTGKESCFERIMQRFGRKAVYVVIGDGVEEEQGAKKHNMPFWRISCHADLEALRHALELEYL
Target sequence (Q15475 whole entry, looked up): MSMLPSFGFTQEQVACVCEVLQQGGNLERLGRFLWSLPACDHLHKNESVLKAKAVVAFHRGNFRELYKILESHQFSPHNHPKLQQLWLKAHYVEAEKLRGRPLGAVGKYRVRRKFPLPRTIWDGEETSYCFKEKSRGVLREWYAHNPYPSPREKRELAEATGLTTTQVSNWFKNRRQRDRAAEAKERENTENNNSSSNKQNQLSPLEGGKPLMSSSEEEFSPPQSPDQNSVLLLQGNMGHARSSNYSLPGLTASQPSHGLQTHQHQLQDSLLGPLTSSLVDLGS
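AlphaScreen luminescence read after one hour at 37 °C in darkness. Pin-transferred compounds met GST-Six1 and His-Eya2 protein (5X stock 250 nM/500 nM) plus glutathione donor and Ni-chelate acceptor beads (5X, 50 ug/mL).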
IL1B secr inh – inflammasome signaling inhibition, IL-1 beta readout. THP-1 LPS/ATP IL-1B secretion, AlphaLISA, 16 h; hits give low values. activity change, % at 57.5 µM. 360,000 tested, 4.7% active; in the data active = activity change below about -50%; inconclusive = mostly about -30% to -49%
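Secreted IL-1B measured by AlphaLISA bead assay after 16 h compound exposure of THP-1 cells; compounds (final up to 57.5 uM) added 1 h before LPS (250 ng/mL) and ATP (1.25 mM) stimulation; lower signal means less secretion.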
TDP1 cell noCPT – qHTS for Inhibitors of human tyrosyl-DNA phosphodiesterase 1 (TDP1): qHTS in cells in absence of CPT. DT40 Tdp1-/- hTDP1 cells, no CPT, ATP luminescence, 48 h. Potency, µM (doses to about 46.2 µM), hits mostly inhibitors. 420,000 tested, 15% active. AID 686978, 2013; also: nearly all actives have a fitted effect of over 55% in size
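No-CPT arm: Tdp1-/-;hTDP1 DT40 cells (400/well) plus compounds, incubated ≥48 hr at 37 °C. Readout CellTiter-Glo luminescence.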
DT40 TDP1 CPT – DT40-hTDP1 cell growth loss with CPT; AID 686979; Potency, µM (titrated, usually from 46.2 µM), actives largely listed as inhibitors; chicken DT40 Tdp1-/-;hTDP1 cells + 20 nM CPT, ATP luminescence, 48 h; 420,000 tested, 12% active; also: nearly all actives have a fitted effect of over 55% in size
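Chicken DT40 Tdp1-/- cells complemented with human TDP1, 400 cells/well, exposed to compounds plus 20 nM camptothecin for at least 48 h at 37 C; viability read as ATP content by CellTiter-Glo luminescence.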
TDP1 inh – blocks human tyrosyl-DNA phosphodiesterase 1 | recombinant TDP1, AlphaScreen DNA substrate cleavage | Potency, µM (doses to about 130 µM), usual class: inhibitors | 350,000 tested, 0.28% active; also: nearly all actives have a fitted effect of over 40% in size
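Enzyme-compound mixtures sat 15 min at room temperature, followed by a 5 min reaction with 15 nM final substrate and 10 min with AlphaScreen beads. Recombinant human Tdp1 was used at 1 nM final.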
Hits are given with their value; 0 = inactive; ? = inconclusive; - = no result given. Unless noted, calls follow the shape of the dose curve; as a rule, active = well fitted curve in the direction sought with a large enough effect; inconclusive = small, poorly fitted or top-dose-only effect, or another doubt; inactive = no such curve, though single readings can be large; an effect the other way counts as inactive or inconclusive.

SMILES | CtBP-E1A blk | Six1-Eya2 blk | IL1B secr inh | TDP1 cell noCPT | DT40 TDP1 CPT | TDP1 inh
COc1ccc(S(=O)(=O)N2CCN(Cc3cccc(F)c3)CC2)cc1 | 0 | 0 | 0 | 29µM | 0 | -
COc1cc(-c2cc(C(=O)Nc3ccncc3)c3ccccc3n2)cc(OC)c1OC | 0 | 0 | -50.0 | 1.3µM | 2.91µM | 0
O=C(c1c[nH]c2ccccc12)N1CCN(c2ccccc2)CC1 | 0 | 0 | ? | 0 | ? | 0
COc1ccc(/C(C)=N/Nc2nc(C)cc(-c3ccccc3)n2)cc1 | 0 | 0 | 0 | 4.61µM | 4.11µM | -
CCCc1n(CC(O)COCC2CC=CCC2)c2ccccc2[n+]1C (configuration not stated) | 0 | 0 | 0 | 10µM | 8.2µM | 0
CCCCN1CC(c2nc3ccccc3n2CCCCOc2cccc(C)c2C)CC1=O (configuration not stated) | - | - | - | 21µM | ? | 0
C=CCOC(=O)C1=C(C)Nc2[nH]c(=O)[nH]c(=O)c2C1c1cccc(OC)c1 (configuration not stated) | - | - | - | - | - | 0
CCC(CC)C(=O)Nc1c2c(nn1-c1ccc(OC)cc1)CS(=O)(=O)C2 | 0 | 0 | 0 | 0 | 0 | 0
CCOC(=O)[C@]12CCC=C1N(CCC1=CCCCC1)C(=O)[C@H](CC(=O)NCCCOC)C2 | 0 | 0 | 0 | ? | 0 | -
CCc1cc(C(=O)c2ccccc2)c(N)s1 | 0 | 0 | 0 | ? | 25.9µM | 0
COc1ccccc1Nc1nc(C)nc2c1oc1ccccc12 | 0 | 0 | 0 | 9.2µM | 15µM | -
COc1cc(Br)c(C2CC(=O)Nc3cc(OC)c(OC)cc32)cc1OC (configuration not stated) | 0 | 0 | 0 | 0 | 0 | 0
COc1cccc(C2=CC(c3ccc(N(C)C)cc3)n3nnnc3N2)c1 (configuration not stated) | 0 | 0 | 0 | 13µM | 20.6µM | 0
Cc1cc(C)n(CC(=O)NNC(=O)c2ccc(OC(F)(F)F)cc2)n1 | 0 | 0 | 0 | 0 | 0 | 0
Fc1ccc(Nc2nc(NCc3cccs3)nc3ccsc23)cc1 | 0 | 0 | 0 | 21µM | ? | -
O=C(CN1C(=O)COc2ccc(Cl)cc21)N1CCCCC1 | 0 | 0 | 0 | 0 | 0 | 0
COc1ccc(CN2CCCC(C(=O)c3ccc(Cl)cc3)C2)cc1Cn1cccn1 (configuration not stated) | 0 | 0 | -92 | ? | ? | 0
COc1cccc(NC(=O)c2cc3c(=O)n4ccccc4nc3n(CC(C)C)c2=N)c1 | 0 | 0 | 0 | 5.8µM | 6.5µM | 0
Cc1cc(=O)oc2c3c(cc(OCC(=O)N4CCC(C(=O)O)CC4)c12)OC(C)(C)CC3 | ? | ? | 0 | 0 | 0 | -
COC(=O)COc1cccc(NC(=O)c2cc(OC)cc(OC)c2)c1 | 0 | 0 | -99.7 | 0 | 0 | 0
COc1ccc(CCSc2nnc(C3CCCCC3)n2N)cc1 | 0 | 0 | 0 | 12µM | ? | 0
O=C1N[C@H]2CC=C[C@H]2Nc2ccccc21 | 0 | 0 | 0 | 16µM | 13µM | -
CC1CCCCC12NC(=O)N(CC(=O)c1ccc3c(c1)OCO3)C2=O (configuration not stated) | 0 | 0 | 0 | 0 | 0 | 0
COc1cccc(C(=O)Nc2ccc(S(=O)(=O)NCc3ccco3)cc2)c1 | 0 | 0 | 0 | ? | ? | 0
O=C(N/N=C/c1cn(-c2ccccc2)nc1-c1cccnc1)c1ccccc1 | 0 | 0 | ? | 23.1µM | 23.1µM | 0
CCOc1ccc(N(CC)S(=O)(=O)N2CCCC(C(=O)NCCc3ccc(OC)cc3)C2)cc1 (configuration not stated) | - | - | - | ? | ? | 0
C=CCSc1nsc(NC(=O)Nc2ccc(F)cc2)n1 | 0 | 0 | -88.3 | 3.26µM | 18.4µM | -
Cc1ccc2[nH]c(=O)c3cc(C(=O)N(C)c4ccc(Br)cc4)sc3c2c1 | - | - | - | 3.3µM | 3.7µM | 0
C/C(Cn1nnc([N+](=O)[O-])n1)=N\NC(=O)c1ccccc1Cl | 0 | 0 | 0 | ? | 23µM | 0
